Reference: PubChem BioAssay AID1007 (NMMLSC, 2008)
Out of some 190,000 compounds screened, about 80 (0.04%) were called active. Rule as the data show it: active = inhibition above about 40%. Not all results are given here.

molecular target: Bcl-2-like protein 1 (Homo sapiens) (UniProt Q07817); experiment: inhibitors of Bim-Bcl-XL binding, primary screen, biochemical, multiplexed, bead flow cytometry, human Bcl-XL (AID 1007); conditions: Bim peptide-Bcl-XL binding, fluorescence, at 10 µM, active compounds read high
Sequence (Q07817 whole entry, looked up): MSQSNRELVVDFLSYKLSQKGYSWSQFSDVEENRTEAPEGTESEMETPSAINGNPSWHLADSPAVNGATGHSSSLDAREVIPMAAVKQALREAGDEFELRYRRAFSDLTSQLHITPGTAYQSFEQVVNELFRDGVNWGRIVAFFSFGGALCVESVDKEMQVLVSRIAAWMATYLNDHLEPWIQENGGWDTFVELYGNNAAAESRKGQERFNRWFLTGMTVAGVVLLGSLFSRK

inhibition, inactive:
O=C1COc2ccc(C(=O)COC(=O)c3cccnc3Cl)cc2N1 -3%
O=C(CCS(=O)(=O)Cc1ccccc1)Nc1ccc2c(c1)OCCO2 0%
NC1=NC2(CCCCC2)N(c2ccc(F)cc2F)C(N)=N1 -6%
COc1ccc2ccccc2c1CNc1nnnn1C 1%
CC(C)(C)NC(=O)COC(=O)c1cc(Br)ccc1Cl -9%
O=C(OCC(=O)N1CCOCC1)c1ccc(N2CCOCC2)c([N+](=O)[O-])c1 1%
Cc1nc(-c2ccc(Cl)cc2)sc1C(=O)CBr 0%
Cc1cccc(NC(=O)c2cccc(C(F)(F)F)c2)c1 -3%
CC[N+]1(CC)CC2=Cc3ccccc3CC2C1 (centres undefined) -4%
CNC(=O)NC(=O)C(OC(=O)c1cccc(S(=O)(=O)N2CCCCC2)c1)c1ccccc1 (centres undefined) -4%
CCCn1c(NC(=O)C23CC4CC(CC(O)(C4)C2)C3)nc2ccccc21 -2%
Cc1cc(C)n(CCNCc2c(C(=O)N3C[C@@H](C)O[C@@H](C)C3)nc3ccc(Cl)cn23)n1 -1%
O=C(N/N=C/c1ccccc1O)/C(=C/c1ccccc1)CCO -10%
CCOc1ccc(CCN2C(=O)c3cccnc3C2=O)cc1OCC 0%
CC(=O)c1c(Nc2ccccc2)sc(C(=O)c2ccccc2)c1C -6%
COc1ccc2nc(Nc3nc(-c4ccncc4)cs3)sc2c1 -1%
Cc1ccc(-c2c(C)n([O-])c3c([n+]2=O)CCC3)cc1 -3%
O=C(CO/N=C/c1ccccc1OC(F)F)NC1CCCC1 1%
Cc1ccccc1N(C(=O)Cc1cccs1)C(C(=O)NC1CCCCC1)c1cn(C)nc1C (centres undefined) -5%
Cc1cc(NC(=O)CSc2nccn2-c2ccc([N+](=O)[O-])cc2)no1 -15%
Cc1nnc(SCC(=O)NNC(=O)c2ccc(Cl)cc2)n1CC1CCCO1 (centres undefined) -6%
Cc1ccc(N(C(=O)Cc2cccs2)C(C(=O)NCC2CCCO2)c2ccncc2)cc1 (centres undefined) 2%
Cc1cccc(N2CCN(c3ccc(C(N)=O)cc3[N+](=O)[O-])CC2)c1C 0%
CCOc1ncccc1C(=O)N(CC)CC(=O)Nc1ccc(NC(C)=O)cc1 -9%
CN(c1ccccc1)S(=O)(=O)c1cc(C(=O)Nc2nc3ccccc3[nH]2)ccc1Cl 8%
COC(=O)CN1C(=S)N(c2ccccc2)C(=O)C1CC(=O)Nc1ccc(Cl)cc1 (centres undefined) -5%
N#C/C(=C(/O)COC(=O)COc1ccc(Cl)cc1)c1nc2ccccc2[nH]1 -11%
COCCCNC(=S)NCCNc1nc2cc(C)c(C)cc2cc1C#N -1%
S=C(NCC1CCCO1)N1CCN(c2ccc(Cl)c(Cl)c2)CC1 (centres undefined) -1%
CCn1cnc2scc(-c3ccc(C)c(C)c3)c2c1=O 0%
CC(C)Oc1ccc(CCc2nnc(SCC(=O)O)n2-c2ccccc2)cc1 -5%
COc1ccccc1OCC(=O)OCn1c(SC)nnc(C)c1=O -7%
N=C1/C(=C/c2cccn2-c2cccc([N+](=O)[O-])c2)C(=O)N=C2SC=CN12 -5%
Cc1c(C(=O)NCCN2C(=O)S/C(=C\c3cccs3)C2=O)cccc1[N+](=O)[O-] -6%
CCCn1nc(NS(=O)(=O)c2ccccc2)c2cc3cc(C)ccc3nc21 0%
Cc1ccc(NC(=O)CSc2nc(CSc3ccc(C)cc3)cc(=O)[nH]2)cc1 -1%
CN(C)C(CNC(=O)Cc1ccc([N+](=O)[O-])cc1)c1ccccc1 (centres undefined) -1%
S=c1[nH]nc(-c2cccs2)n1/N=C/c1cccs1 1%
FC(F)(F)c1cccc(Cc2noc(CN3CCC(N4CCCCC4)CC3)n2)c1 0%
COc1ccc(C/C(C)=N/NC(=O)c2ccncc2)cc1 -3%
Cc1ccc(N(C(=O)c2ccc(S(=O)(=O)N(C)C)cc2)C2C=CS(=O)(=O)C2)cc1 (centres undefined) 0%
Cc1ccc(C(=O)/C=C/Nc2ccc(S(=O)(=O)Nc3onc(C)c3C)cc2)cc1 -1%
O=C(CNCc1ccc(Cl)cc1)Nc1cccc(C(=O)O)c1 -5%
CNS(=O)(=O)c1ccc(NC(=O)C2CC(=O)N(c3ccc(Cl)cc3)C2)cc1 (centres undefined) -2%
CC(=O)Nc1ccc(NC(=O)C(C)n2c3ccccc3c3nc(=O)cc(C)n32)cc1 (centres undefined) 0%
O=C(O)c1cccc(NC(=S)N/N=C/c2c[nH]c3ccccc23)c1 -4%
CCOC(=O)CN1C(=O)N[C@@H](c2ccc(Br)cc2)C(C(C)=O)=C1C -2%
COc1ccc(C(C(=O)NC2CCCCC2)N(C(=O)Cc2c[nH]c3ccccc23)c2ccccc2)cc1OC (centres undefined) 10%
COc1cc(CN(C)Cc2nc3cc(C(F)(F)F)ccc3c(=O)[nH]2)ccc1OC(F)F 0%
COCCN(CCOC)S(=O)(=O)c1ccc(/C(O)=C(\C#N)c2nc3ccccc3[nH]2)cc1 -3%
O=C(NCc1ccccc1Cl)C1CCCO1 (centres undefined) 2%
O=C(O)c1ccccc1-c1ccccc1C(=O)NCc1cccnc1 -2%
Cc1ccccc1-n1nc(SCC(=O)O)sc1=S 2%
COc1ccc(-c2[nH]ncc2CN(C)Cc2cc(C)[nH]n2)c(F)c1 -3%
CCOCCCNC(=S)N1CCC(NC(=O)C2CCCCC2)CC1 -3%
CNC(=S)N/N=C/c1cn(Cc2ccc(C)cc2)c2ccccc12 -5%
COc1ccc(C(=O)C2CCCN(C(=O)c3cc4nc(C)cc(C)n4n3)C2)cc1F (centres undefined) -2%
CC(C)NC(=O)C(=O)NCCCOC(C)C -6%
NC(=S)N/N=C/c1coc2cc(Cl)ccc2c1=O -5%
Cc1ccc(Nc2nnc(SCC(=O)c3cc4ccccc4o3)s2)cc1C -20%
COc1cc(NC(=S)N2CCCC(C)C2)c(OC)cc1Cl (centres undefined) -7%
CC(C)COP(=O)(c1ccc(N(C)C)cc1)C(Nc1ccccc1)c1cccnc1 (centres undefined) -15%
CC1CC(=S)Nc2ccccc2N1Cc1ccccc1 (centres undefined) -6%
CSc1ccccc1NC(=O)Cc1ccc(Br)cc1 -4%
CCCN(CC(=O)Nc1ccccc1C)C(=O)c1cc(=O)[nH]c2ccccc12 2%
Cc1cc(=O)oc2c1c(C)nn2-c1ccc(Cl)cc1 1%
COc1ccc(C(C)=O)cc1CSc1nc2nc(C)cc(C)n2n1 -2%
Cc1nc(S(=O)(=O)c2ccc(Br)cc2)nc2c1CCC2 0%
COc1cc(C(=O)N2C(=O)c3cccc(N)c3C2=O)cc(OC)c1OC -2%
Cc1ccc(C)c(OCC(=O)N2CCN(C(=O)c3ccco3)CC2)c1 -8%
COc1cc(C(=O)Nc2cc(C(F)(F)F)ccc2N2CCOCC2)ccc1O -6%
CCCn1nc(Oc2nc(NC(C)C)nc(N(C)C)n2)ccc1=O -2%
NS(=O)(=O)c1ccc(NC(=O)/C=C/c2ccccc2Cl)cc1 1%
NNC(=O)COc1ccc(C2SCCS2)cc1 0%
COc1ccc(-n2nnnc2SCC(=O)NCc2cccs2)cc1 1%
Cn1c(-c2ccc(F)cc2)cnc1SCC(=O)NNC(=O)Cc1ccccc1 0%
Cc1ccc(CC(=O)Nc2cccc(C#N)c2)cc1 -4%
C[C@H](NC(=O)c1ccccc1Cl)C(=O)OCCOc1cccc(Cl)c1 -14%
Cn1nnnc1NCc1ccc(Cl)c(Cl)c1 0%
COc1ccc(CNC(=O)C2CCN(S(C)(=O)=O)CC2)cc1 -3%
CC(Nc1ccccc1)c1cccnc1 (centres undefined) -2%
CCOC(=O)NC(=O)CSc1nnc(SCCC(=O)O)s1 -10%
O=C(Nc1ccccc1-c1ccccc1)c1cccs1 -3%
CC(C)(C)c1ccc(C(=O)NCc2nnc(SCC(=O)N3CCCc4ccccc43)n2-c2ccccc2)cc1 -8%
Cc1ccc(O)c(-c2cc(C(=O)NCc3ccccc3)[nH]n2)c1 -3%
C/C(N)=C(/C#N)C(=O)COC(=O)c1cc(-c2cccc(Br)c2)nc2ccccc12 -1%
CCOC(=O)N1CCN(C(=O)c2ccccc2N(Cc2ccccc2)S(=O)(=O)c2ccc(OC)cc2)CC1 0%
Cc1ccc(S(=O)(=O)/N=S(\C)C(C)C)cc1 (centres undefined) -3%
COc1ccccc1CNC(=O)CNC(=O)c1cn(-c2ccccc2OC)c(=O)c2ccccc12 -2%
CC(=O)OC(COc1ccc(F)cc1)Cn1cnc2ccccc21 (centres undefined) -4%
O=C(Nc1ccc(F)c([N+](=O)[O-])c1)C1CC(=O)N(Cc2ccccc2)C1 (centres undefined) 0%
Cc1ccnc2nc(C(=O)OCC(=O)N(CC(C)C)CC(C)C)nn12 -7%
Cc1ccc(OCC(=O)Nc2ccccc2Sc2ccc(Cl)cc2)c([N+](=O)[O-])n1 0%
O=C1N/C(=N\N=C\c2ccco2)SC1Cc1ccc(F)cc1 (centres undefined) -4%
CCNC(=O)NC(=O)C(C)OC(=O)C1CCN(S(=O)(=O)c2ccccc2F)CC1 (centres undefined) -2%
CN1CCN(/N=C2/C(=O)Nc3ccc([N+](=O)[O-])cc32)CC1 0%
COc1ccc(CN2CCC(c3nc4ccc(Cl)cc4[nH]3)CC2)cc1 0%
CC(=O)Nc1ccc(S(=O)(=O)N(C)c2ccc(OCC(=O)OCC(=O)N3CCCCC3)cc2)cc1 -3%
Cc1cc(C)cc(NC(=O)COC(=O)c2cc(C)oc2C)c1 -4%
O=C(CN1CCN(C/C=C/c2ccccc2)CC1)Nc1ccc(F)cc1F -1%
CN=C(c1ccccc1)c1c(C)cccc1C -9%
COc1cccc(OCCCN2CCCCCC2)c1 -1%
Cc1cc(O)ccc1NC1=CC(=O)CC(C)(C)C1 0%
C#CCNC(=O)C1=C[C@@H](c2ccccc2)[C@H](CCCO)[C@@H](OCC)O1 -1%
